This passage reports Potency and outcome results from PubChem BioAssay (NCATS).

Records with an inconclusive call do not appear. Where a call stands in place of a potency, no number is given. The source made the active and inactive calls. Calls come from the whole dose curve; as a rule, active = well fitted curve in the direction sought with a large enough effect; inconclusive = small, poorly fitted or top-dose-only effect, or another doubt; inactive = no such curve, though single readings can be large; an effect the other way counts as inactive or inconclusive.

The target in experiment [1] is Tyrosine-protein kinase Yes (Homo sapiens) (UniProt P07947). Briefly: qHTS for small molecule inhibitors of Yes1 kinase: Primary Screen (AID 686947). Note: nearly all actives have a fitted effect of over 60% in size. Note: potency is the fitted concentration of half-maximal effect. The gist of the method: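 ADP-Glo luminescence readout; final 4 nM Yes1, 0.1 mM ATP, 0.3 mg/mL poly(E4Y), Tris pH 7.5, MgCl2, DTT, Brij-35. 20 min compound preincubation, 60 min reaction at RT. Normalized to DMSO wells with and without enzyme.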
Chain of Tyrosine-protein kinase Yes (Homo sapiens) (P07947 whole entry, looked up): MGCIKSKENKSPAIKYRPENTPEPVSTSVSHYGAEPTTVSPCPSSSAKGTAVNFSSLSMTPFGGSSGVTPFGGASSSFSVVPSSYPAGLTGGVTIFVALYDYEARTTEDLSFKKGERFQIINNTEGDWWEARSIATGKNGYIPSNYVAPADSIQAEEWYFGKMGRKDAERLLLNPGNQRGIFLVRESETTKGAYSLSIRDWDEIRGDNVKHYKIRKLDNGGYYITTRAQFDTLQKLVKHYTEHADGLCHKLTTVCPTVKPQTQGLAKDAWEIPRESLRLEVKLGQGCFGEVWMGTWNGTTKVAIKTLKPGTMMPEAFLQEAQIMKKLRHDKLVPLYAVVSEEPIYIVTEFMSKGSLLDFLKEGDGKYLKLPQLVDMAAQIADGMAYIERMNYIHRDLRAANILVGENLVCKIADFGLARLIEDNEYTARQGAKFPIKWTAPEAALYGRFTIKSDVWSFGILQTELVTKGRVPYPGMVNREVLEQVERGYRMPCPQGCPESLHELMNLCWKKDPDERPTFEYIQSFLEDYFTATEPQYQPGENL
(Quantitative high-throughput screening tests each substance at several concentrations.)

The nature of experiment [2]: qHTS for small molecule inhibitors of Yes1 kinase: Counter Assay (AID 686950).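 Note: no kinase present so only ADP-Glo detection of a fixed ADP amount is tested; luminescence from ADP-Glo reporting ADP in a fixed ATP and ADP mixture; series mostly up to about 77 µM.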 Put shortly: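 Enzyme-free detection counter-screen: compounds preincubated 20 min in buffer, then 0.08 mM ATP plus 0.02 mM ADP added for 60 min at room temperature; ADP-Glo luminescence. Buffer 50 mM Tris pH 7.5, 10 mM MgCl2, 150 mM NaCl; normalized to ATP+ADP and ATP-only controls.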

As for `CCn1c(-c2nonc2N)nc2ccc(F)cc21`, the Potency entry in experiment [1] is “inactive”. In experiment [2], the result was inactive.

With `COc1cc(C=NNc2ncnc3c2cnn3Cc2ccccc2)ccc1O`, the Potency in experiment [1] is 0.116 µM (active). In addition, the compound was classed as inactive in experiment [2].

On to `COC(=O)Nc1nc2ccc(Oc3ccc(NC(=O)Nc4cccc(C(=O)O)c4)cc3)cc2[nH]1`, for which the Potency result in experiment [1] was “inactive”. In experiment [2], the outcome was inactive.

For `O=C1N=c2ccc(N=Cc3c(O)[nH]c4ccccc34)cc2=N1`, in experiment [1], the Potency is 2.92 µM (active). Further, the compound was classed as inactive in experiment [2].

In the case of `Cc1nn(C)c2cc(N(C)c3ccnc(Nc4cccc(S(N)(=O)=O)c4)n3)ccc12`, the Potency in experiment [1] is 1.16 µM (active). Also, the result in experiment [2] was inactive.

Regarding `CS(=O)(=O)Nc1ccc(-c2ccc3c(NC(=O)C4CC4)n[nH]c3c2)cc1`, the Potency in experiment [1] is 20.7 µM (active). Further, the compound was classed as inactive in experiment [2].

Consider `COc1cccc(C=NNc2ncnc3c2cnn3-c2cccc(OC)c2)c1`, for which the Potency in experiment [1] was 7.33 µM (active). For the same compound, the result in experiment [2] was inactive.

As for `Nc1nccc(-c2c(-c3ccc(F)cc3)ncn2C2CCC(O)CC2)n1` (stereo not given), the Potency in experiment [1] was 0.733 µM (active). Moreover, the result in experiment [2] was inactive.

Take `c1ccc(-c2[nH]ncc2-c2ccnc(-c3ccc(OCCN4CCOCC4)cc3)c2)nc1`: the Potency in experiment [1] was 7.33 µM (active). The result in experiment [2] was inactive.

As to `O=C(Nc1n[nH]c2nc(-c3ccc(O)cc3)c(Br)cc12)C1CC1`, the Potency in experiment [1] was 1.64 µM (active). Further, the call in experiment [2] was inactive.

Turning to `CCn1c(-c2nonc2N)nc2cnc(Oc3cccc(NC(=O)c4ccc(N(C)C)cc4)c3)cc21`, the Potency entry in experiment [1] was “inactive”. The compound was classed as inactive in experiment [2].

Take `CCC(=O)Nc1ccc(C)c(-c2ccc(C(=O)NCC3CC3)cc2)c1`: the Potency result in experiment [1] was “inactive”. Moreover, in experiment [2], the outcome was inactive.

`COc1cc2ncn(-c3cc(OCCc4ccccc4)c(C(N)=O)s3)c2cc1OC`: in experiment [1], the Potency result is “inactive”. Moreover, the call in experiment [2] was inactive.

For the compound `Cc1ccc2c(-c3ccnc(Nc4cccc(C(F)(F)F)c4)n3)c(-c3ccccc3)nn2n1`, in experiment [1], the Potency is 0.146 µM (active). The result in experiment [2] was inactive.

Turning to `NC(=O)c1ccc(Oc2nccc(-c3c(-c4ccc(F)cc4)ncn3C3CCNCC3)n2)cc1`, the Potency in experiment [1] is 11.6 µM (active). The outcome in experiment [2] was inactive.

`CN(c1ccc(NC(=O)NCCN2CCOCC2)cc1)c1ccnc(Nc2ccc(CS(C)(=O)=O)cc2)n1`: the Potency in experiment [1] is 11.6 µM (active). In addition, in experiment [2], the compound was called inactive.

For the compound `COc1ccc(-c2nn3ncccc3c2-c2ccnc(Nc3ccc(Cl)c(C(F)(F)F)c3)n2)cc1`, the Potency in experiment [1] is 3.68 µM (active). Moreover, in experiment [2], the call was inactive.

Consider `COc1cc2c(cc1Nc1nc(Nc3cccc(F)c3C(N)=O)c3cc[nH]c3n1)N(C(=O)CN1CCN(C(C)C)CC1)CC2`, for which the Potency result in experiment [1] is “inactive”. In addition, the result in experiment [2] was inactive.

`COc1cc(Nc2ncc(-c3ccccc3)o2)cc(OC)c1`: the Potency in experiment [1] was 1.46 µM (active). Further, in experiment [2], the call was inactive.

For `N#Cc1cccc(Nc2ncc(-c3ccccc3)o2)c1`, in experiment [1], the Potency is 26 µM (active). Moreover, in experiment [2], the outcome was inactive.

Turning to `COc1cc(Nc2nccc(-c3cnn4ncccc34)n2)cc(OC)c1`, the Potency in experiment [1] was 0.519 µM (active). Moreover, the outcome in experiment [2] was inactive.

In the case of `Cc1ccc(NC(=O)c2ccnc(N3CCCC3)c2)cc1-c1ccc(C(=O)NCC2CC2)cc1`, in experiment [1], the Potency result is “inactive”. The outcome in experiment [2] was inactive.

On to `CCN(CC)S(=O)(=O)c1ccc(OC)c(Nc2ncc(-c3ccccc3)o2)c1`, for which the Potency in experiment [1] is 0.654 µM (active). Also, the call in experiment [2] was inactive.

For the compound `CC(C)COC(=O)c1ccc2[nH]c(O)c(C=Nc3ccc(S(N)(=O)=O)cc3)c2c1`, the Potency in experiment [1] is 9.23 µM (active). In addition, the result in experiment [2] was inactive.

With `CS(=O)(=O)CCNCc1ccc(-c2ccc3ncnc(Nc4ccc(OCc5cccc(C(F)(F)F)c5)cc4)c3c2)o1`, the Potency in experiment [1] is 6.54 µM (active). Also, the outcome in experiment [2] was inactive.

Take `Cc1ccc(Nc2ccnc(Nc3cccc(C(N)=O)c3)n2)cc1O`: in experiment [1], the Potency was 0.0292 µM (active). Besides, in experiment [2], the result was inactive.

`CCn1c(-c2nonc2N)nc2c(C#CC(C)(C)O)ncc(OCC3CCCN3)c21` (stereo not given): the Potency in experiment [1] is 26 µM (active). In experiment [2], the call was inactive.

As to `O=C(NCC1CC1)c1ccc(-c2cccc(C(=O)NC3CC3)c2)cc1`, in experiment [1], the Potency result is “inactive”. The compound was classed as inactive in experiment [2].

For `COc1cc(Nc2ncc3c(C)nc(-c4cccc(C(F)(F)F)c4)n3n2)cc(OC)c1OC`, in experiment [1], the Potency was 0.582 µM (active). In addition, the result in experiment [2] was inactive.

On to `Cc1cc(O)cc(C)c1C=Cc1cncc(-c2nn[nH]n2)c1`, for which, in experiment [1], the Potency was 0.0654 µM (active). The outcome in experiment [2] was inactive.

In the case of `Cc1cc(O)cc(C)c1C=Cc1cncc(C(=O)OC(C)(C)C)c1`, the Potency in experiment [1] is 0.733 µM (active). Besides, the call in experiment [2] was inactive.

Take `CCS(=O)(=O)c1ccc(OC)c(Nc2nccc(N(C)c3ccc4c(C)[nH]nc4c3)n2)c1`: the Potency in experiment [1] is 0.0519 µM (active). In experiment [2], the call was inactive.

For the compound `CS(=O)(=O)CCNCc1ccoc1-c1ccc2ncnc(Nc3ccc(OCc4ccccc4)cc3)c2c1`, the Potency in experiment [1] was 3.68 µM (active). For the same compound, the compound was called inactive in experiment [2].

Turning to `CC(Oc1cc(-n2cnc3ccc(OC4CCN(C)CC4)cc32)sc1C(N)=O)c1ccccc1Cl` (stereo not given), the Potency in experiment [1] is 5.82 µM (active). For the same compound, in experiment [2], the compound was classed as inactive.

As to `Fc1ccc(Nc2nccc(-c3c(-c4ccc(C(F)(F)F)cc4)nn4ncccc34)n2)cc1F`, the Potency entry in experiment [1] is “inactive”. Further, the result in experiment [2] was inactive.
